# Source: PubChem (National Center for Advancing Translational Sciences (NCATS))
# Gal4-VP16 FLuc: counter-screen for ROR gamma inhibitors: Gal4-VP16 reporter. hit rate 3.5% among 310,000. AID 2546. Drosophila S2 Gal4-VP16 UAS-luciferase, luminescence, 20 h. Potency, µM (series often up to 53.6 µM), inactives show top-dose activity, negative = inhibition, hits mostly inhibitors;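 note: Gal4-VP16 expression switched on by copper sulfate through the metallothionein promoter; potency is the fitted concentration of half-maximal effect; % is set by controls: 0 for no effect and ±100 for the full control effect; nearly all actives have a fitted effect of over 50% in size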
# p53 reactivator: restores transcriptional activity of mutant p53; H1299 p53-A138V BP100-luciferase reporter, luminescence, 24 h; Potency, µM (series often up to 92.2 µM), without a hit: at the top dose activity change, positive = activation, actives largely listed as activators; hit rate 0.063% among 320,000; AID 504706; note: potency is the fitted concentration of half-maximal effect; % of control where 0% means no effect; nearly all actives have a fitted effect of over 45% in size
#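 p53-null H1299 cells stably carrying temperature-sensitive p53-A138V and a BP100-luciferase reporter were pinned with compounds (4-point, 1:5 series) and held 24 hrs at 37 deg C. Luminescence was read 10 min after detection reagent.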
# ELG1 repair inh: inhibitors of ELG1-dependent DNA repair in HEK293T cells; HEK293T ELG1-luciferase reporter, luminescence, 16 h; DNA damage induced by 5-fluorouridine; Potency, µM (top dose mostly 46.1 µM), for the others: at the top dose activity change, negative = inhibition, usual class: inhibitors; hit rate 2.3% among 330,000; note: potency is the fitted concentration of half-maximal effect; % is set by controls: 0 for no effect and ±100 for the full control effect; nearly all actives have a fitted effect of over 55% in size
#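 Overnight (16 hr) co-exposure of 2,000 cells/well to 5-fluorouridine and compound at 37 °C preceded detection. Luciferase was quantified via ONE-Glo luminescence; loss of signal denotes inhibition.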
# Giardia kill: kills Giardia lamblia; Giardia lamblia trophozoite viability; activity change, % at 7.66 µM, hits read low; hit rate 0.15% among 340,000; AID 540267; in the data active = activity change below about -80%; inconclusive = between about -30% and that limit;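 note: parasites exposed to compound for two days anaerobically before the ATP read; % is set by controls: 0 for no effect and ±100 for the full control effect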
#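 Each well holds 100 Giardia trophozoites and compound. After two days (48 hrs) at 37 deg C in anaerobic conditions, ATP is quantified by luminescence.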
# BRCA1 expr up: increases BRCA1 expression | AID 624202 | hit rate 1.1% among 380,000 | MCF7-BRCA1-FFLuc reporter, luminescence, 48 h; response scale: scaled: vehicle 0%, 10 µM genistein 100% | Potency, µM (series often up to 46.1 µM), inactives show top-dose activation, most hits filed as activators; note: potency is the fitted concentration of half-maximal effect; nearly all actives have a fitted effect of over 80% in size
#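 Reporter cells (MCF7, BRCA1 promoter-firefly luciferase) received library compounds across a concentration series for 48 h. End-point luminescence was measured and concentration-effect curves derived after normalization.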
# RORgamma inh: inhibitors of mouse ROR gamma transcriptional activity. hit rate 5.4% among 310,000. Drosophila S2 Gal4-RORgamma UAS-luciferase reporter, 20 h. Potency, µM (top dose mostly 53.6 µM), inactives show at the top dose activity change, negative = inhibition, hits mostly inhibitors; note: potency is the fitted concentration of half-maximal effect; % is set by controls: 0 for no effect and ±100 for the full control effect; nearly all actives have a fitted effect of over 60% in size
# Target sequence (P51450 whole entry, looked up, the tested form may be a part): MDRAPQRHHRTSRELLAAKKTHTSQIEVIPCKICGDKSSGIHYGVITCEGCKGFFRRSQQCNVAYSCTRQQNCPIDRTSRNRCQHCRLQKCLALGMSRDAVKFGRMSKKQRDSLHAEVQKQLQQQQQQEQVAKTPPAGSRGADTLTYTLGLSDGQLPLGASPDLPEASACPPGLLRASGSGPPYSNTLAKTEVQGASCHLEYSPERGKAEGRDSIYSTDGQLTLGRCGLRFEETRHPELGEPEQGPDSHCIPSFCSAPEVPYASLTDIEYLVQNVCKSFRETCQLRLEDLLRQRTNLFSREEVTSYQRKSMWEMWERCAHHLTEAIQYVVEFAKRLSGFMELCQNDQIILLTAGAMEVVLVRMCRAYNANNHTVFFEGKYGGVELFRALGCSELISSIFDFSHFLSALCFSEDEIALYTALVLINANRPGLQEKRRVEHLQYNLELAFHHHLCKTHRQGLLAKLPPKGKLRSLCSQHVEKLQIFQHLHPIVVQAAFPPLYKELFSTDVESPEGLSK
#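 Compounds are pin-transferred onto Drosophila Schneider cells expressing a copper-inducible Gal4–ROR gamma transactivation domain fusion. After 1 hr, copper sulfate is added to 700 uM final; luciferase is read 20 hr later.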
# Starred values were filed as active, the others as inactive; ? = inconclusive; nt = not tested or not shown; [ ] = remark or other dose. Only some compounds are listed: those with a hit (about 7.6% of all), similar ones and a draw of the others. Unless noted, calls come from the whole dose curve; as a rule, active = well fitted curve in the direction sought with a large enough effect; inconclusive = small, poorly fitted or top-dose-only effect, or another doubt; inactive = no such curve, though single readings can be large; an effect the other way counts as inactive or inconclusive.
SMILES,Gal4-VP16 FLuc,p53 reactivator,ELG1 repair inh,Giardia kill,BRCA1 expr up,RORgamma inh
CCc1nnc(SCc2cn3c(C)cc(C)nc3n2)n1N,-3%,1%,5%,9,8%,2%
CCc1nnc(NC(=O)c2cccc(C(=O)Nc3nnc(CC)s3)n2)s1,0.18µM*,-1%,13µM*,-4,-75%,0.018µM*
O=C(Nc1ccccc1)Nc1ccc(Nc2ccccc2)cc1,nt,nt,nt,-21,4µM*,nt
CCC1CCc2c(sc(NC(=O)C3CC=CCC3C(=O)O)c2C#N)C1 (stereo not given),-4%,5%,-2%,-5,-15%,17%
COc1cccc(NC(=O)c2ccc(NC(=O)C(C)(C)C)cc2)c1,-15%,?,?,8,4µM*,-14%
COc1ccccc1-c1noc(-c2ccccc2C(=O)NCc2ccco2)n1,1%[10 µM],-5%,?,1,-23%,31%
COc1ccc(N2CCOCC2)c(NC(=O)c2ccc(Br)o2)c1,-6%,-16%,16µM*,10,-33%,-34%
Cc1ccnc(NC(c2ccccc2F)c2ccc3cccnc3c2O)c1 (stereo not given),nt,nt,nt,nt,-70%,nt
COc1cc(OC)c(C(=O)Nc2cc(Cl)ccc2-n2cncn2)cc1OC,nt,-12%,?,4,-44%,nt
CCN1CCN(CC(=O)Nc2ccc(S(=O)(=O)N3C(C)CCCC3C)cc2)CC1 (stereo not given),2%,2%,14%,3,-21%,3%
O=C(CCl)N1CCN(S(=O)(=O)c2ccc3c(c2)OCCCO3)CC1,nt,-32%,18µM*,15,-18%,nt
Cc1cccc(NC(c2ccc(C)s2)c2ccc3ccc(C)nc3c2O)n1 (stereo not given),5µM*,1%,?,-15,-79%,10µM*
CCCn1c(C(C)NS(=O)(=O)c2ccccc2)n[nH]c1=S (stereo not given),-6%,0%,-6%,30,-1%,10µM*
S=C(Nc1ccccc1)Nc1nc2ccccc2n1CCOc1ccc(Cl)cc1,1.8µM*,?,?,13,-69%,2.2µM*
CCOC(=O)c1c(C)[nH]c(C(=O)N2CCN(C(=O)OCC)CC2)c1C,-11%,-2%,0%,2,-1%,-29%
O=C(Nc1cccc2ccccc12)NC1CCCCC1,19%,?,5%,10,-6%,1%
Cc1ccc(OCCn2cnc3ccccc3c2=O)c([N+](=O)[O-])c1,-5%,23%,?,-5,4.5µM*,30%
O=C(Nc1ccc(N2CCN(C(=O)c3cccs3)CC2)cc1)c1cccc(F)c1,5%,1%,15µM*,13,-1%,?
COc1cccc(C2CC(c3c(-c4ccccc4)c4cc(Cl)ccc4[nH]c3=O)=NN2S(C)(=O)=O)c1OC (stereo not given),?,-7%,23µM*,-4,-92%,-19%
CC(=O)N1CCc2cc(S(=O)(=O)NCc3ccc(C)cc3)ccc21,-9%,2%,-6%,-4,-17%,?
O=C(O)c1ccc2c(c1)C(c1ccccc1)OC2=O (stereo not given),4%,-2%,4%,5,1%,1%
NC(=O)c1ccccc1OCC(=O)N1CCCC1c1ccc2c(c1)OCCCO2 (stereo not given),nt,-6%,27%,6,-17%,nt
NC(=S)N/N=C/c1cccc(Br)c1,?,-10%,6%,-3,-19%,5.6µM*
O=P(CCNCc1ccco1)(c1ccccc1)c1ccccc1,4%,1%,2%,14,1%,-3%
CC(=O)N1CCCc2cc(S(=O)(=O)N3CCCC(C(=O)N4CCN(c5ccccc5)CC4)C3)ccc21 (stereo not given),?,-12%,?,4,-32%,?
SMILES,Gal4-VP16 FLuc,p53 reactivator,ELG1 repair inh,Giardia kill,BRCA1 expr up,RORgamma inh
CC(=O)c1cccc(NC(=O)c2ccc3c(c2)CCCC3)c1,2.8µM*,?,?,-25,3.5µM*,1.4µM*
O=C(OCn1ncc(Cl)c(Cl)c1=O)c1ccccc1Cl,13µM*,-12%,?,-3,-109%,-89%
Oc1ccc(C(=S)N2CCCCCC2)cc1,6%,-4%,4%,-4,20%,8%
O=C(Cn1nc(C(F)F)cc1C(F)F)NNC(=S)Nc1ccc(F)cc1,-8%,-4%,-1%,-2,5%,-40%
CCN(CC)c1ccc(C(=C2C=CC(=[N+](CC)Cc3cccc(S(=O)(=O)[O-])c3)C=C2)c2ccc(N(CC)Cc3cccc(S(=O)(=O)O)c3)cc2)cc1,11µM*,nt,nt,nt,nt,-16%
CCOC(=O)c1c(NC(=S)Nc2ccc(F)cc2)sc2c1CCC2,?,5%,15%,-22,-11%,10µM*
Cc1ccccc1OCC(=O)NC(=S)Nc1ccccc1N1CCN(S(C)(=O)=O)CC1,?,-1%,-18%,-2,-5%,10µM*
COCCn1c(C)cc(/C=C2\NC(=S)N(C)C2=O)c1C,?,?,29%,?,-5%,?
O=C(Nc1ccc(Cl)cn1)Nc1ccc(Cl)cn1,-2%,3%,5%,-1,39%,4%
COc1cccc(NC(=O)COC(=O)c2c3c(nc4ccccc24)CCC(C)C3)c1 (stereo not given),-24%,-8%,?,8,-97%,42%
COc1ccc(CN(CCCN2CCOCC2)S(=O)(=O)N(C)C)cc1OC,-6%,-4%,-1%,1,13%,-15%
CCCCCCCCNC(=O)/C(C#N)=C/c1ccccc1[N+](=O)[O-],7.9µM*,-27%,19%,-1,-33%,3.2µM*
CSCCCNC(=S)N1CCc2ccccc2C1,?,0%,?,-13,9%,3.5µM*
O=S1(=O)C2CC3CCC2(CN1Cc1ccccc1)O3 (stereo not given),28%,nt,nt,-1,nt,40%
COc1ccc(CSc2nnc(C)s2)cc1F,22%[10 µM],?,?,-2,4.5µM*,33%
COc1ccc(C(=O)Nc2ccccc2-c2nc3ccccc3s2)cc1OC,nt,nt,nt,nt,-10%,nt
S=c1[nH]ccn1-c1c(Cl)cccc1Cl,-1%,0%,28%,9,0%,-43%
COC(=O)c1cc(OC)c(OC)cc1NC(=S)Nc1cccc(Cl)c1,6.3µM*,-2%,14%,6,-21%,4µM*
O=C(CNC(=O)c1ccc2c(c1)OCCO2)N/N=C/c1ccc(O)cc1O,-4%,6%,-10%,-5,-54%,-11%
CC(=O)c1cccc(NC(=O)Nc2ccc3c(c2)CCC3)c1,7.9µM*,7%,?,-9,7.1µM*,7.1µM*
CC(C)(C)C(=O)/C(=C/c1ccncc1)n1cncn1,2.8µM*,-11%,?,3,-99%,1µM*
COc1ccc(/C=N/N2CCOCC2)cc1OCc1ccccc1,4%,-2%,8%,6,-32%,17%
